From PubChem BioAssay (NCI)
“And” between values parts separate entries of the source, which are not always exact repeats. Equal values may be shown once. This is part of a sample that, as a whole, favours compounds with a hit. Of some 83,000 tested, about 20% had one in any assay.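 In brief: 96-well plates, 48 h treatment, single concentration, percent growth endpoint.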 The source made the active and inactive calls. The calls were made as follows: active = growth percent below 10; inactive = the rest.

tested on: MDA-MB-468 breast; experiment: NCI-60 one-dose screen, 48 h (100 = growth as untreated, 0 = no growth, -100 = all killed); conditions: 10 µM unless noted

Compound | growth
c1ccc(CSc2ncccc2-c2nnc(SCCN3CCOCC3)o2)cc1 | 98.3% (inactive)
COc1ccc2c3c(c4ccccc4cc13)C(=O)N(CCN(C)CCN)C2=O | -76.5% (active)
Cc1nc2ccccc2c(C(=O)O)c1O | 99.9% (inactive)
c1ccc(-c2n(Cc3ccc4ccccc4n3)cc[n+]2Cc2ccc3ccccc3c2)cc1 | -33.5% (active)
CC(C)c1ncc(CO)n1Cc1c(Cl)cccc1Cl | 97.5% (inactive)
CC(C)(C)OC(=O)N1C/C(=C\c2ccccc2)C(=O)/C(=C/c2ccccc2)C1 | 112% (inactive)
O=C1Nc2ccccc2SC1C1SC(=S)N(Cc2ccccc2)C1=O (centres undefined) | 31.4% (inactive)
Nc1cccc(S(=O)(=O)c2cccc(N)c2)c1 | 119% (inactive)
Cc1ccncc1C(N)=O | 93.8% (inactive)
O=C(COCc1c(-c2ccccc2)no[n+]1[O-])Nc1nc(-c2ccc(Cl)cc2)cs1 | 100% (inactive)
CCN1CCN(c2ccc(NC(=O)Nc3ccc4c(ccn4-c4ccnc(C(=O)NC)c4)c3)cc2C(F)(F)F)CC1 | 65.9% (inactive)
CCCn1c(=O)c2c(nc(-c3cccc(OCCCCl)c3)n2C)n(CCC)c1=O | 23.6% (inactive)
c1csc(-c2cnc3nonc3n2)c1 | 67.5% (inactive)
COc1cc2c3c(c4c5ccccc5[nH]c4c2c(OC)c1OC)C(=O)N(O)C3=O | 32.7% (inactive)
CC(C)N=C1CCCC1C(=S)SSC(=S)C1CCCC1=NC(C)C (centres undefined) | 63.6% (inactive)
CN(C)C/C=C/C(=O)Nc1cc2c(Nc3ccc(F)c(Cl)c3)ncnc2cc1O[C@H]1CCOC1 | -40.5% (active)
CCOC(=O)c1ccc(N/C=C/C(=O)c2ccccc2)cc1 | 98.9% (inactive)
COC(=O)[C@]12CC[C@@H](C)[C@H](C)[C@@H]1C1=CC[C@@H]3[C@@]4(C)C/C(=N\O)[C@H](O)[C@@]5(C)COC(=C45)C[C@@]3(C)[C@]1(C)CC2 | -71.7% (active)
Cc1cc(N(CCCNc2ccnc3cc(Cl)ccc23)Cc2ccco2)nc(Cl)n1 | 32.4% (inactive)
COc1cc(-c2csc(NC(=O)c3cc(-n4cnc(C)c4)cc(C(F)(F)F)c3)n2)cc(OC)c1OC | 78.4% (inactive)

Compound | growth
CCCC[n+]1ccc(SCC(=O)n2ccc3ccccc32)c2ccccc21 | 52.1% (inactive)
CCOC(=O)C1CCc2c(ccc3ccccc23)N1CCC#N (centres undefined) | 73.6% (inactive)
Clc1cc(Br)ccc1-c1ccc(CNCC2CCNCC2)o1 | 21.2% (inactive)
COc1c(O)c(O)cc2c3c(oc12)CC(c1ccc2c(c1)OCO2)CC3=O (centres undefined) | 79.9% (inactive)
Nc1c2c(nc3ccc(Cl)cc13)CC(c1ccccc1)CC2=O (centres undefined) | -5.35% (active)
Cc1cc(C)c(C(=O)OC(C)CNC2CCCCC2)c(C)c1 (centres undefined) | 103% (inactive)
COc1ccc(C(=O)OC2C(OC3C(O)COC(O[C@H]4C[C@H]5[C@@H]6CC=C7C[C@@H](O)CC[C@]7(C)[C@H]6CC[C@]5(C)[C@H]4[C@H](C)C(=O)CCC(C)C)C3OC(N)=O)OCC(O)C2O)cc1 (some centres undefined) | -24.5% (active)
CCC(CO)Nc1nc2ccc(Cl)cc2c2ccccc12 (centres undefined) | 33% (inactive)
CN(C)c1ccc(/C=C/c2sc3ccc4ccccc4c3[n+]2C)cc1 | -86.4% (active)
CCCC#CCN(CC)CC | 99.1% (inactive)
C#Cc1cccc(Nc2ncnc3cc(NC(=O)CCl)ccc23)c1 | -60.8% (active)
COC1OC(COS(=O)OC)C(O)C(O)C1OS(=O)OC (centres undefined) | 96.4% (inactive)
CC(C)(C)OC[C@@H]1N=C(c2ccc(Br)cc2)Nc2nc3ccccn3c2C1=O | 45.6% (inactive)
CN(C)CCNC(=O)c1cccn2c(=O)c3cc4ccccc4cc3nc12 | -43.6% (active)
Cc1ccc(=O)[nH]n1 | 103% (inactive) and 104% (inactive)
N#Cc1c(-c2ccc(Cl)cc2)csc1NC(=O)Nc1ccc(Cl)c(C(F)(F)F)c1 | -9.61% (active)
O=C(c1ccccc1)C(c1ccccc1)N1CCOCC1 (centres undefined) | 103% (inactive)
CCOC(=O)c1c(-c2ccc(OC)cc2)c(C#N)c2c(C#N)c(N)nn2c1N | 13.2% (inactive)
COc1ccc(C/C(C)=C(\c2ccc(Cl)cc2)c2ccc(OCCN3CCCCCC3)cc2)cc1 | 70.9% (inactive)
